By remaining activity is commonly meant the signal under treatment as a percentage of the control signal. For orientation: viability means a per cent measure of how many cells are alive, often set against a control. For orientation: IC50 means the midpoint of a concentration-inhibition curve. What is called inhibition is the relative decrease from the control value, in per cent.

Values joined by “and” are separate entries in the source; they are usually repeats but may differ in a detail not shown here. Equal values may be shown once. Results filed as inconclusive are left out. Active and inactive are the calls of the source. Unless noted, no rule for the calls is given here.

The source of these data is PubChem BioAssay.

The test system of experiment [1] is Aerobactin synthetase IucA (Klebsiella pneumoniae). The experiment in a line: inhibition of K. pneumoniae IucA enzyme – biochemical, Tocris library, absorbance (AID 1345561).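 Also: 100% = enzyme without compound and 0% = no enzyme.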 The settings on record: purified IucA enzyme assay, absorbance (OD) read-out; stronger effect = lower value;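 tested at 8 µM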.
Experiment [2] in a line: viability loss in pontine glioma line – cell-based, JHH-DIPG-1, MIPE4.0, CellTiter-Glo, qHTS, dose response (AID 1347062; cut-off not given, nearly all actives have AC50 up to about 27 µM). To be noted: JHH-DIPG-1 viability, CellTiter-Glo ATP luminescence.
A short description of experiment [3]: growth inhibition of DIPG cells – cell-based, MIPE5.0 library, qHTS (AID 1347068; cut-off not given, nearly all actives have IC50 up to about 30 µM;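 as to IC50: cells exposed to compound for 48 hours before viability readout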). The settings on record: SU-DIPG-XXV viability. Background: In qHTS, concentration-response curves come from the screen itself.
Experiment [4] can be described thus: viability loss with induced miR-34 in A549 – imaging, A549 dox-inducible miR-34, nuclei and caspase counts, primary screen (AID 1347080;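 active = compounds whose cell count with miR-34 switched on is under 0.7 times the count with it off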). The settings on record: A549 miR-34 inducible, Hoechst nuclei count, 48 h.
A short description of experiment [5]: chitosan synthesis blockers in C. neoformans – flow cytometry, Cibacron Brilliant Red staining (AID 1347148).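 Also: compound exposure lasted three days at 37 degrees C.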 The settings on record: Cryptococcus neoformans chitosan, stronger effect = lower value; at 10 µM unless noted.
Experiment [6] can be described thus: galactose survival enhancers in mitochondrial complex I cybrids – cell-based, galactose medium, ATP luminescence, primary screen (AID 1645843;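 active = z-score of at least 1.8 in each of two replicates, scored against plate mean and spread of sample wells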;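 also: positive z means more ATP and so rescue of galactose-driven cybrid death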). The settings on record: complex I mutant cybrid cells, 72 h, stronger effect = higher value.
The nature of experiment [7]: P. berghei load reduction in hepatocytes – cell-based, HepG2, luciferase luminescence, HepG2 viability, primary screen (AID 624349; in the data active = parasite load remaining mostly below about 12%, no sharp cut-off; inactive = mostly above about 10%;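 also: 100% = mean of DMSO negative control wells on the same plate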). To be noted: P. berghei liver stage in HepG2, luciferase luminescence, concentration not given here; parasite load remaining: stronger effect = lower value; viability: measured here: HepG2 viability without parasites.
Experiment [8] can be described thus: viability loss in pontine glioma line – cell-based, SU-DIPG-XIII, MIPE4.0, CellTiter-Glo, qHTS, dose response (AID 1347061; cut-off not given, nearly all actives have AC50 up to about 37 µM;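 also: cells exposed to compound for 48 hours before readout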). The settings on record: CellTiter-Glo ATP luminescence. In general terms: Cellular ATP, detected with luciferase, serves as a proxy for viable cell number.
The nature of experiment [9]: compounds altering HSF1 focus formation in cells – imaging, Selleck Cancer Library (AID 1347162; in the data active = plate-normalised HSF1 focus index below about 0.46). To be noted: human cells, HSF1 nuclear foci imaging, at 10 µM; SSMD: measured here: HSF1 foci SSMD mean; cell count: measured here: cell number; plate-normalised HSF1 focus index: stronger effect = lower value.
Experiment [10] is described as follows: blockers of cellular phospholipid synthesis – cell-based, LOPAC library, screen 4, primary screen (AID 1347384). The settings on record: animal cells, phospholipid biosynthesis inhibition screen; at 10 µM.
In experiment [11] the test system is Hepatitis C virus NS3 helicase. Briefly: blockers of NS3h binding to ssDNA – biochemical, fluorescence polarization, LOPAC1280 library, primary screen (AID 687035; in the data active = inhibition above about 37%). The settings on record: Purified HCV NS3 helicase, Cy5-dT15 ssDNA binding fluorescence polarization; stronger effect = higher value; concentration not given here. (Fluorescence polarisation rises when a labelled molecule tumbles more slowly, as on binding a larger partner.)

Experiment [12] can be described thus: compounds altering Cy5-DNA-NS3h complex signal – biochemical, LOPAC1280, artefact control for HCV NS3 helicase inhibitor project (AID 687037). The settings on record: Cy5-DNA-NS3h complex fluorescence interference counterscreen.
Experiment [13] in a line: compounds altering circadian rhythm period length – cell-based, LOPAC library, luminescence reporter (AID 2774).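 Also: values are relative to mean of DMSO wells on each plate.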 The settings on record: circadian reporter cells, at 7 µM, actives lie on both sides.
A short description of experiment [14]: compounds altering viability of human ES cells (AID 493140).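 Also: cells exposed to compounds for four days before counting.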 To be noted: human embryonic stem cell survival screen; stronger effect = higher value.
Experiment [15] is described as follows: MELAS cybrid and Rieske KO viability enhancers – cell-based, MELAS cybrids, Rieske KO mouse fibroblasts, CellTiter-Glo, primary screen (AID 1508586;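 active = mean z-score across replicates of 1.96 or higher in either the MELAS or the Rieske mutant cell line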;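 also: z relative to plate mean and SD of compound and empty wells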). To be noted: low glucose.
[16] abbreviates: stronger effect = lower value, cell number ratio, induced over uninduced.
Setting [17] is: measured here: relative caspase fold change +Dox/-Dox.
Setting [18] is: measured here: total cells with miR-34 induction, stronger effect = lower value.
Where [19] appears, read: measured here: total cells without miR-34 induction.

In the case of `Clc1ccc(-c2nc3sccn3c2/C=N/OCc2ccc(Cl)c(Cl)c2)cc1`, the remaining activity in experiment [1] was 112% (inactive). Moreover, the call in experiment [2] and in [3] was inactive. The fold change in [4] (setting [16]) is 0.906 (inactive) and 0.897 (inactive); in experiment [4] (setting [17]) it was 1.07 and 1.53. Further, the cell count in experiment [4] (setting [18]) was 4600 and 7870; in [4] (setting [19]) it was 5080 and 8770. Besides, in [5], the fold fluorescence is 3.64 [at 114.5 µM] (inactive). In experiment [6], the z-score is 0.06 (inactive).

As for `Cc1ccccc1C(=O)c1ccc(Nc2ccc(Br)cc2N)cc1Cl`, the parasite load remaining in experiment [7] is 40.9% (inactive). This compound also yielded a viability in [7] of 76.7%. For the same compound, the remaining activity in experiment [1] was 120% (inactive). Moreover, in [8], the compound was called inactive. Besides, in experiment [3], the IC50 was 23.5 µM (active). Moreover, the fold change was 0.938 (inactive) in experiment [4] (setting [16]) and 1.33 in experiment [4] (setting [17]). Also, the cell count in [4] (setting [18]) was found to be 6770; in experiment [4] (setting [19]), 7220. For the same compound, in experiment [6], the z-score is -0.695 (inactive).

In the case of `C=CCc1cccc(/C=N/NC(=O)CN2CCN(Cc3ccccc3)CC2)c1O`, the remaining activity in [1] was 83.1% (inactive). In addition, the fold change was 1.09 (inactive) and 0.918 (inactive) and 0.982 (inactive) in experiment [4] (setting [16]); 0.357 and 1.59 and 1.69 in [4] (setting [17]). For the same compound, the cell count was 2970 and 4320 and 3830 in experiment [4] (setting [18]); 2740 and 4710 and 3900 in [4] (setting [19]); 7490 in [9]. The compound also had an SSMD in experiment [9] of 3.11. Further, the plate-normalised HSF1 focus index in experiment [9] was 1.19 (inactive). Further, the compound was called inactive in experiment [10]. Besides, the z-score in [6] is -1.15 (inactive) and -0.59 (inactive).

In the case of `CCOC(=O)C(C)Oc1cccc2c(=O)n(CC(=O)Nc3ccc4c(c3)OCCO4)ccc12` (configuration not stated), the inhibition in experiment [11] is -3% (inactive). Moreover, the fluorescence ratio (interference) in experiment [12] is 1 (inactive). Besides, the remaining activity in [1] was 96.6% (inactive). Besides, the compound was called inactive in experiment [8], in experiment [2] and in [3]. In addition, the fold change in experiment [4] (setting [16]) is 0.916 (inactive) and 0.854 (inactive); in experiment [4] (setting [17]), 0.783 and 1.31. Also, the cell count in experiment [4] (setting [18]) is 8970 and 6830; in experiment [4] (setting [19]), 9800 and 8000; in experiment [9], 6920. For the same compound, in [9], the SSMD worked out at 0.942. Besides, the plate-normalised HSF1 focus index in [9] was 1.06 (inactive). For the same compound, in [6], the z-score was 0.675 (inactive) and 0.45 (inactive).

With `N#C/C(=C\c1ccc(O)c(O)c1)C(=O)NCc1ccccc1`, the period change in [13] was 0.01 h (inactive). The survival in experiment [14] was 133 (inactive). For the same compound, the parasite load remaining in experiment [7] was 29.1% (inactive). Further, the viability in [7] was 65.5%. Moreover, in experiment [11], the inhibition was 0% (inactive). Moreover, the fluorescence ratio (interference) in experiment [12] was 1 (inactive). For the same compound, the remaining activity in [1] is 113% (inactive). In addition, the compound was classed as inactive in experiment [2] and in [3]. The fold change in experiment [4] (setting [16]) was 1.1 (inactive) and 0.928 (inactive); in experiment [4] (setting [17]) it was 1.17 and 1.42. In addition, the cell count in experiment [4] (setting [18]) was 2450 and 8410; in experiment [4] (setting [19]) it was 2230 and 9060. Also, in experiment [5], the fold fluorescence is 6.89 [at 169.9 µM] (inactive). Also, the z-score in [6] is -0.425 (inactive).

`Cc1cccc(C#Cc2ccccc2)n1`: in experiment [13], the period change is 0.065 h (inactive). Also, the inhibition in experiment [11] is -1% (inactive). Moreover, the fluorescence ratio (interference) in experiment [12] was 1 (inactive). Also, in [1], the remaining activity was 102% (inactive). For the same compound, the outcome in experiment [8], in experiment [2] and in experiment [10] was inactive. Further, the fold change in experiment [4] (setting [16]) is 1.16 (inactive) and 0.932 (inactive) and 0.863 (inactive); in [4] (setting [17]) it was 0.95 and 0.499 and 0.79. Further, the cell count is 8900 and 6820 and 7820 in [4] (setting [18]); 7690 and 7310 and 9060 in experiment [4] (setting [19]). For the same compound, the z-score was -0.0615 (inactive) in experiment [15] (MELAS cybrid survival, CellTiter-Glo 48 h, stronger effect = higher value); 0.0234 in experiment [15] (Rieske KO mouse fibroblast survival, CellTiter-Glo 72 h); 1.15 (inactive) and 1.02 (inactive) in experiment [6].
